# This is part of a sample that, as a whole, favours compounds with a hit. Of some 83,000 tested, about 20% had one in any assay.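 Interpretation: 100, growth as untreated; towards 0, rising growth inhibition; 0, no net growth; 0 to -100, cell death. Compounds scoring below 10 were considered active.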 Values without a mark were called inactive. Activity calls are given as the source filed them.
# Columns and labels:
# Assay in all cases: NCI-60 one-dose screen, 48 h (100 = growth as untreated, 0 = no growth, -100 = all killed)
# Settings in all cases: 10 µM unless noted
# [1] = tested on: HCT-15 colon
# [2] = tested on: HT29 colon
# [3] = tested on: SNB-75 CNS
# [4] = tested on: SNB-19 CNS
# [5] = tested on: U251 CNS
# [6] = tested on: PC-3 prostate
# [7] = tested on: SK-MEL-5 melanoma
# [8] = tested on: UACC-62 melanoma
# [9] = tested on: LOX IMVI melanoma
# [10] = tested on: SK-MEL-28 melanoma
# [11] = tested on: SK-MEL-2 melanoma
# [12] = tested on: EKVX NSCLC
# [13] = tested on: SN12C renal
# [14] = tested on: UO-31 renal
# [15] = tested on: TK-10 renal
# [16] = tested on: ACHN renal
# [17] = tested on: CAKI-1 renal
# [18] = tested on: A498 renal
# [19] = tested on: CCRF-CEM leukemia
# [20] = tested on: MOLT-4 leukemia
SMILES,growth [1],growth [2],growth [3],growth [4] [%],growth [5],growth [6],growth [7],growth [8],growth [9],growth [10] [%],growth [11],growth [12],growth [13],growth [14],growth [15],growth [16],growth [17],growth [18],growth [19],growth [20]
NCCCCCNc1noc(Cc2c[nH]c3cc(Br)ccc23)n1,35.7%,3.86% (active),0.268% (active),46.2,11.7%,9.96% (active),9.74% (active),22.6%,34.9%,40.2,4.12% (active),33%,42.7%,41.8%,38.6%,52.2%,35.3%,16.1%,2.39% (active),29.3%
CC(=O)/C(Br)=C/c1ccc(Br)o1,65.8%,62.4%,92.6%,87.8,80.4%,80.8%,-0.755% (active),85.9%,38.7%,60.8,99.2%,105%,73.5%,52.7%,71.5%,60.1%,26.1%,105%,-31% (active),-15.4% (active)
Cc1cccc(CN(Nc2ccccc2)c2ccccc2)n1,92.1%,96.3%,93.1%,106,91.4%,85.7%,97.9%,96.3%,98.5%,98.7,115%,79.4%,97.8%,91.8%,108%,102%,87.3%,98%,91.2%,91.1%
Nc1ncnc2c1N=C(c1ccc([N+](=O)[O-])cc1)CC(c1ccc3c(c1)OCO3)N2 (stereo not given),103%,97.3%,69.1%,83.6,89%,72.6%,80.2%,77.9%,85.3%,108,59.6%,86%,102%,55.7%,107%,88.3%,89.6%,87.4%,65%,84.1%
O=C(CSc1nnc(-c2cc(-c3ccc(Cl)cc3)nc3ccccc23)n1-c1ccccc1)Nc1ccc(Cl)cc1,97%,104%,94.2%,94.5,98.7%,80.3%,101%,87.1%,95.8%,103,105%,94.8%,90.5%,77.6%,132%,106%,89.5%,88.2%,98.5%,84.1%
Nc1ncc(-c2ccc3ncnc(N4CCc5cc(F)c(Cl)cc54)c3c2)cc1C=O,26.5%,16.4%,-38.3% (active),37,48.5%,20.1%,2.88% (active),-17.2% (active),19.2%,10.2,8.65% (active),4.02% (active),12.9%,0.272% (active),-6.72% (active),7.1% (active),-0.981% (active),-62.8% (active),18.4%,2.46% (active)
CCCN1C(=O)N(CCC)C2C1NC(=S)N2/N=C/C=C/c1ccccc1OC (stereo not given),19.3%,2.43% (active),-17.4% (active),24.6,11.9%,28.7%,26.9%,28.5%,41%,50,49.6%,51.5%,38.3%,39.5%,57.3%,41.4%,26.6%,-5.66% (active),10.1%,27.6%
O=C(Nc1ncc(Cc2ccc(Cl)cc2)s1)c1ccc2c(c1)OCCO2,8.98% (active),7.68% (active),23%,43.4,17.6%,30.3%,-21.3% (active),45.8%,31.3%,76.2,41%,35.7%,30.8%,50.2%,49.5%,29.8%,28.7%,-2.66% (active),15.4%,6.99% (active)
Cc1c(Cl)cccc1NC(=O)c1sc2nc3c(cc2c1N)CCCC3,24.1%,8.28% (active),29.6%,32.6,21%,42.1%,31%,17.3%,39.1%,68.6,22.1%,52.4%,41.2%,45.8%,62.2%,47.2%,33.9%,-1.63% (active),20.4%,21.6%
CCN(CC)CCCC(Nc1c2ccc(Cl)cc2nc2ccc(OC)cc12)c1ccncc1 (stereo not given),54.8%,43.7%,87%,81,79.3%,66.6%,88.4%,103%,63%,85.6,108%,87%,63.5%,54.3%,81.8%,57%,90.2%,81.8%,59.8%,18.3%
COc1ccc2c(c1)c(-c1nc(-c3cn(C)c4ccncc34)cs1)cn2C,-22.1% (active),-58.1% (active),120%,20.9,-74.9% (active),-17.1% (active),-22.8% (active),107%,-92.3% (active),86.8,112%,-36.7% (active),94.2%,71.2%,79.7%,95%,75.6%,90.9%,-27.9% (active),-31.1% (active)
Oc1ccc(C(c2ccc(O)cc2)c2ccc(Cl)cn2)cc1,23.2%,47.9%,-32.5% (active),71.9,97%,-32.2% (active),96.5%,39.3%,-42.6% (active),112,72.7%,15.8%,6.15% (active),64.8%,-3.31% (active),15.7%,73.5%,-1.72% (active),70.2%,98.3%
COc1ccc(CNc2c3ccccc3nc3ccccc23)cc1OC,10.3%,4.44% (active),24.8%,21.8,23.2%,22%,17.5%,26.8%,-3.83% (active),35.2,38.6%,15.2%,22.5%,12.1%,32.3%,4.11% (active),10.5%,-12.1% (active),30.5%,10.6%
O=C(Nc1ccccc1C(F)(F)F)C1=NCCCCN1,97.8%,98.7%,88%,97.7,103%,96.5%,100%,93.3%,96.2%,106,104%,93.1%,98%,86.2%,98.8%,103%,96.6%,97.1%,102%,99.2%
C=CC(=O)Nc1ccc2ncnc(Nc3cccc(NS(=O)(=O)CCC)c3Cl)c2c1,67.9%,7.98% (active),8.28% (active),49,52.5%,68%,52.4%,6.45% (active),40.7%,15,51.9%,51.8%,22.9%,19.2%,11.3%,29.3%,22.6%,-14.3% (active),50.2%,67.3%
